Results with a measured potency or affinity are listed apart. Activity calls are given as the source filed them.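 The calls were made as follows: active = fluorescent signal decreased by at least 40%; inconclusive = no clear call, values can overlap the other calls; inactive = the rest, including activity opposite to the expected direction.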
Assay: fibronectin fibrillogenesis inhibitors in fibroblasts, dose response, AH1F cells, Alexa488-fibronectin fluorescence, cherry-pick, set 2 (AID 1117283);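 also: AH1F fibroblasts given Alexa488-labelled fibronectin at 24 nM final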
Details: Alexa488-fibronectin deposition fluorescence, overnight; series mostly up to 35 µM

Row | SMILES | outcome
1 | CO[C@H]1CN(C)C(=O)c2cc(NC(=O)Nc3ccc(Cl)c(Cl)c3)ccc2OC[C@@H](C)NC[C@H]1C | inactive
2 | N#C[C@@H]1[C@@H](c2ccccc2C2=CCCCC2)[C@H](CO)N1S(=O)(=O)c1ccccc1 | inactive
3 | CC(C)(C)c1cc(Cl)c(O)c(NC(=S)NC(=O)c2cccnc2)c1 | inactive
4 | CCOc1ccccc1NC(=O)c1c(NC(=O)CCC(=O)O)sc2c1CCCCC2 | inactive
5 | COC(=O)c1c(NC(=O)CN2CCN(c3ccccc3Cl)CC2)sc(C)c1C | inactive
6 | COC(=O)c1cn(CC(=O)NCc2ccco2)c2ccccc12 | inactive
7 | CO[C@@H]1CN(C)C(=O)c2cc(NC(=O)Nc3ccc(Cl)c(Cl)c3)ccc2OC[C@H](C)NC[C@H]1C | inactive
8 | CC(C)C(=O)Nc1ccc2c(c1)C(=O)N(C)[C@@H]1CC[C@H](CC(=O)O)O[C@@H]1CO2 | inactive
9 | Cc1ccc(N(CC(=O)NCc2ccco2)S(=O)(=O)c2ccccc2)cc1 | inactive
10 | CO[C@@H]1CN(C)C(=O)c2cc(NC(=O)Nc3ccc(Cl)c(Cl)c3)ccc2OC[C@H](C)NC[C@@H]1C | inactive
11 | C[C@H]1CN([C@@H](C)CO)C(=O)c2cccc(NC(=O)Nc3ccc(C(F)(F)F)cc3)c2O[C@H]1CN(C)C(=O)Nc1cccc2ccccc12 | inactive
12 | C[C@@H]1CN([C@H](C)CO)C(=O)c2cc(-c3ccccc3)cnc2O[C@@H]1CN(C)Cc1ccccc1 | inactive
13 | C[C@@H]1CN([C@@H](C)CO)C(=O)c2cc(NC(=O)C3CCCCC3)ccc2O[C@H]1CN(C)Cc1ccc(-c2ccccc2)cc1 | inactive
14 | CC(=O)Nc1cccc(-c2ccnc3c2CC(C)(C(=O)Nc2cccc(C(F)(F)F)c2)O3)c1 (stereo not drawn) | inactive
15 | Cc1cc(C)c(S(=O)(=O)Nn2cnnc2)c(C)c1 | inactive
16 | CO[C@H]1CN(C)C(=O)c2ccc(NC(=O)c3ccc(-c4ccccc4)cc3)cc2OC[C@H](C)NC[C@H]1C | inactive
17 | COc1ccc(C)cc1N(CC(=O)Nc1cccc(N(C)S(C)(=O)=O)c1)S(C)(=O)=O | inactive
18 | N#Cc1ccc(-c2ccc3c(c2)[C@H]2[C@H](CCN2S(=O)(=O)c2cccc(F)c2)[C@@H](CO)N3)cc1 | inactive
19 | CC(C)(C)[S@](=O)N1Cc2cc(C(=O)NCc3ccccc3F)nc(-c3cccc(-c4cncnc4)c3)c2[C@@H]1CCO | inactive
20 | C[C@@H]1CN([C@H](C)CO)C(=O)c2cccc(NC(=O)Nc3ccc(C(F)(F)F)cc3)c2O[C@H]1CN(C)C(=O)Nc1cccc2ccccc12 | inactive
21 | CCOC(=O)c1nnn(-c2ccc(OC)cc2)c1N | inactive
22 | CO[C@H]1CN(C)C(=O)c2ccc(NC(=O)Nc3ccc(Cl)c(Cl)c3)cc2OC[C@H](C)NC[C@@H]1C | inactive
23 | COC(=O)C[C@@H]1CC[C@@H]2[C@@H](COc3ccc(NC(=O)Cc4cccs4)cc3C(=O)N2C)O1 | inactive
24 | COC(=O)C[C@@H]1CC[C@H]2[C@H](COc3ccc(NC(=O)Cc4cccs4)cc3C(=O)N2C)O1 | inactive
25 | C[C@H]1CN([C@@H](C)CO)C(=O)c2cc(-c3ccccc3)cnc2O[C@H]1CN(C)C(=O)c1cccc(F)c1 | inactive

Row | SMILES | outcome
26 | CCOc1cccc(C(=O)Nc2ccc(N(CC)CC)cc2)c1 | inactive
27 | C[C@@H]1CN([C@@H](C)CO)C(=O)c2cc(-c3ccccc3)cnc2O[C@@H]1CN(C)C(=O)c1cccc(F)c1 | inactive
28 | Fc1cnc(N2CCN(c3ccccc3)CC2)nc1N1CCN(c2ccccc2)CC1 | inactive
29 | COc1cccc(-c2ccc3c(c2)[C@@H]2[C@@H](CCN2S(=O)(=O)c2cccc(OC)c2)[C@@H](CO)N3)c1 | inactive
30 | O=S(=O)(c1ccccc1F)N1CC[C@H]2[C@H](CO)Nc3ccc(-c4cccc(F)c4)cc3[C@H]21 | inactive
31 | C[C@H](CO)N1C[C@H](C)[C@@H](CN(C)Cc2ccccc2)Oc2ncc(-c3ccccc3)cc2C1=O | inactive
32 | Cc1ccc(CS(=O)Cc2ccc(C(=O)NC3CCCC(C)C3C)o2)cc1 (stereo not drawn) | inactive
33 | C[C@H]1CN([C@@H](C)CO)C(=O)c2cc(NC(=O)C3CCCCC3)ccc2O[C@H]1CN(C)Cc1ccc(-c2ccccc2)cc1 | inactive
34 | O=C(Nc1ccccc1F)N1C[C@@H]2[C@H](c3ccccc31)[C@H](CO)N2C(=O)C1CCOCC1 | inactive
35 | CO[C@H]1CN(C)C(=O)c2cc(NC(=O)Nc3cc(Cl)cc(Cl)c3)ccc2OC[C@@H](C)NC[C@@H]1C | inactive
36 | CO[C@H]1CN(C)C(=O)c2cc(NC(=O)Nc3cc(Cl)cc(Cl)c3)ccc2OC[C@H](C)NC[C@H]1C | inactive
37 | C[C@@H]1CN([C@@H](C)CO)C(=O)c2cccc(NC(=O)Nc3ccc(C(F)(F)F)cc3)c2O[C@@H]1CN(C)C(=O)Nc1cccc2ccccc12 | inactive
38 | CCc1nc2c(OCCc3cccc(OC)c3)cccn2c1N(C)C(=O)c1ccc(C)cc1 | inactive
39 | O=C(CC1Nc2ccccc2NC1=O)Nc1ccc2c(c1)OCO2 (stereo not drawn) | inactive
40 | CCCc1cc(C(=O)OC)c(NC(=O)CCC(=O)O)s1 | inactive
41 | c1ccc2[nH]c(SCc3cn4cccnc4n3)nc2c1 | inactive
42 | CC1CN(C(=O)c2cc3c(=O)n4ccccc4nc3n2C)CC(C)O1 (stereo not drawn) | inactive
43 | COc1ccc(-c2csc(CCn3nc(C)cc3C)n2)cc1OC | inactive
44 | C[C@H](CO)N1C[C@H](C)[C@H](CN(C)C)Oc2cc(C#C[C@@H](C)O)ccc2S1(=O)=O | inactive
45 | COc1cccc(S(=O)(=O)N2CC[C@@H]3[C@H]2c2cc(-c4ccc(C#N)cc4)ccc2N[C@@H]3CO)c1 | inactive
46 | CN1c2ccc(-c3ccccc3)cc2[C@@H]2[C@@H](CCN2C(=O)CN2CCOCC2)[C@H]1CO | inactive
47 | CCOC(=O)c1cnc(SCc2nc(N)nc(Nc3ccc(OC)cc3)n2)nc1N | inactive
48 | CC1OC(CC(=O)O)CC2=C1C(=O)c1c(O)cccc1C2=O (stereo not drawn) | inactive
49 | C[C@H](O)C#Cc1ccc2c(c1)O[C@@H](CN(C)C)[C@H](C)CN([C@H](C)CO)S2(=O)=O | inactive
50 | O=C(c1cccnc1)N1C[C@@H]2[C@H](c3ccccc31)[C@@H](CO)N2CC1CCCC1 | inactive

Row | SMILES | outcome
51 | O=C(NCc1ccccc1)c1ccc(-c2cn[nH]c2)c2ccoc12 | inactive
52 | CCCCNC(=O)Nc1nc2ccc(CC)cc2s1 | inactive
53 | O=c1c2cc(N3CCOCC3)ccc2[nH]c(=S)n1Cc1ccc(Cl)cc1 | inactive
54 | CS(=O)(=O)N1CCN(c2ccc(NC(=O)c3ccc([N+](=O)[O-])o3)cc2)CC1 | inactive
55 | CO[C@H]1CN(C)C(=O)c2ccc(NC(=O)c3ccc(-c4ccccc4)cc3)cc2OC[C@@H](C)NC[C@@H]1C | inactive
56 | CN(C)c1ccc(-c2ccnc3c2CC(C)(C(=O)NCC2CC2)O3)cc1 (stereo not drawn) | inactive
57 | CN(C)C(=O)c1ccc(-c2ccc3c(c2)[C@@H]2[C@@H](CCN2C(=O)c2ccc(F)cc2)[C@@H](CO)N3C)cc1 | inactive
58 | C[C@H]1CN([C@@H](C)CO)C(=O)c2cc(NC(=O)C3CCCCC3)ccc2O[C@@H]1CN(C)Cc1ccc(-c2ccccc2)cc1 | inactive
59 | C[C@H]1CN([C@@H](C)CO)C(=O)c2cc(NC(=O)CCCN(C)C)ccc2O[C@@H]1CN(C)Cc1ccc(-c2ccccc2)cc1 | inactive
60 | Cc1c(NC(=O)c2ccc3nsnc3c2)cccc1[N+](=O)[O-] | inactive
61 | CO[C@H]1CN(C)C(=O)c2cc(NC(=O)Nc3cc(Cl)cc(Cl)c3)ccc2OC[C@@H](C)NC[C@H]1C | inactive
62 | COCC(=O)Nc1ccc2c(c1)C(=O)N(C)[C@H]1CC[C@H](CC(=O)NCc3ccccc3Cl)O[C@@H]1CO2 | inactive
63 | CCOC(=O)C1=C(C)Nc2nc3ccccc3n2C1c1ccncc1 (stereo not drawn) | inactive
64 | OC(CNC1CCCc2ccccc21)COc1c(Cl)cccc1Cl (stereo not drawn) | inactive
65 | CO[C@H]1CN(C)C(=O)c2cc(NC(=O)Nc3ccc(C(F)(F)F)cc3)ccc2OC[C@H](C)NC[C@H]1C | inactive
66 | C[C@@H]1CN([C@H](C)CO)C(=O)c2cc(NC(=O)CCCN(C)C)ccc2O[C@@H]1CN(C)Cc1ccc(-c2ccccc2)cc1 | inactive
67 | Cc1ccc(S(=O)(=O)N2CC[C@@H]3[C@H]2c2cc(-c4cccc(C(=O)N(C)C)c4)ccc2N[C@@H]3CO)cc1 | inactive
68 | N#Cc1ccc(-c2ccc3c(c2)[C@@H]2[C@@H](CCN2S(=O)(=O)c2cccc(F)c2)[C@@H](CO)N3)cc1 | inactive
69 | S=C(NCC1CCCO1)Nc1ccc(Cl)cc1Cl (stereo not drawn) | inactive
70 | Cc1ccc(-c2nc3ncccc3o2)cc1NC(=O)c1ccco1 | inactive
71 | C[C@@H]1CN([C@@H](C)CO)C(=O)c2cc(NC(=O)C3CCCCC3)ccc2O[C@@H]1CN(C)Cc1ccc(-c2ccccc2)cc1 | inactive
72 | Cc1cccc(NC(=O)c2ccc(C3SCC(=O)N3CCc3ccccc3)cc2)c1 (stereo not drawn) | inactive
73 | Nc1c(C(=O)NCc2ccco2)nnn1Cc1ccccc1 | inactive

— PubChem BioAssay AID1117283 (Broad Institute, 2014)
